Assay results taken from PubChem BioAssay AID1851 (National Center for Advancing Translational Sciences (NCATS), 2009).
Where “and” joins values, the source holds several entries; their conditions need not be identical. Identical values can stand only once. Out of some 16,000 compounds screened, about 5,800 (36%) were called active. Another 23% or so got no clear call; they are omitted. The list shows a part of the results. A number with no mark means an inactive call. Calls come from the whole dose curve; as a rule, active = well fitted curve in the direction sought with a large enough effect; inconclusive = small, poorly fitted or top-dose-only effect, or effect the other way; inactive = no such curve, though single readings can be large or run the other way.

The compounds below were run against Cytochrome P450 2C19 (Homo sapiens) (UniProt P33261) (assay: Cytochrome panel assay with activity outcomes). Conditions: recombinant CYP, pro-luciferin dealkylation, luminescence, p450-cyp2c19; series mostly up to 57.1 µM.
% is set by controls: 0 for no effect and ±100 for the full control effect.

Cytochrome P450 2C19 (Homo sapiens), sequence (P33261 whole entry, looked up): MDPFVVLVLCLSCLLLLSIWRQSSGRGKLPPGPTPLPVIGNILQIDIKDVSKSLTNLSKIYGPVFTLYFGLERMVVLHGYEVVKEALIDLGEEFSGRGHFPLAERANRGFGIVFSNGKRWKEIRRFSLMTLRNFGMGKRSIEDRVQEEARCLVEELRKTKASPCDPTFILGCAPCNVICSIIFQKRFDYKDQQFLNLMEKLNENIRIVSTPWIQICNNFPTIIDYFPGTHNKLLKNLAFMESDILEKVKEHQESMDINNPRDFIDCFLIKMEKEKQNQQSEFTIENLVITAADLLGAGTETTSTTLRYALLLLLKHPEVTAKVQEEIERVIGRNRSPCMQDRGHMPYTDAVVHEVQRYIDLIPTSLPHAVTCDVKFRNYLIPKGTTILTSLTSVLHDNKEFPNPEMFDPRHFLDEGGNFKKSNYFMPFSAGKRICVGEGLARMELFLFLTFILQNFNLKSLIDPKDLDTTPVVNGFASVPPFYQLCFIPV

SMILES	AC50	activity, negative = inhibition
O=C(Nc1ccc(-c2nc3ccccc3o2)cc1)c1ccc(N2CCOCC2)c([N+](=O)[O-])c1	5.01 µM (active)	
Cc1cc(Cl)nc2ccc(Cc3ccc4nc(Cl)cc(C)c4c3)cc12	0.501 µM (active)	
O=C(COc1ccc(Cl)cc1)N(Cc1ccccc1)c1ccccn1	0.501 µM (active)	
NCCCc1c(-c2ccccc2)nc(N)[nH]c1=O		-12.9% [at 11.4 µM]
COc1cccc(C(=O)N(C)c2nnc(-c3ccncc3)s2)c1	0.0501 µM (active)	
S=C1SCN(CCN2CCOCC2)CN1Cc1ccccc1	10 µM (active)	
CCOC(=O)c1cc(-c2ccc(Cl)cc2)nc2c1c(C)nn2CCC#N	14.1 µM (active)	
COc1ccc(Cn2c(SCc3ccccc3C)nc3cc(OC)c(OC)cc3c2=N)cc1	20 µM (active)	
Cn1nc(C(F)(F)F)c(C(=O)Nc2ccc(F)cc2F)c1Sc1ccc(C(F)(F)F)cc1	0.631 µM (active)	
CN(c1ccccc1)c1nc(-n2ccnc2)nc(-n2ccnc2)n1	1.78 µM (active)	
COc1ccc([N+](=O)[O-])cc1NCc1ccccc1C	2.82 µM (active)	
Cc1cccc(C)c1NC(=O)[C@H](C)N	inactive	
c1c[nH]c(CN2CCN(Cc3ncc[nH]3)CC2)n1		-25.8% [at 11.4 µM]
CC[C@@]12CCCN3CCc4c(n(c5ccccc45)[C@](O)(C(=O)OC)C1)[C@H]32	inactive	
C[C@@H](CN1c2ccccc2Sc2ccccc21)N(C)C	inactive	
O=C(O)c1nnsc1-c1csnn1		-19.5% [at 11.4 µM]
C=CCN(CC=C)C(=S)Nc1ccccc1	inactive	
CC(CC(=O)O)CC(=O)Nc1ccc(S(N)(=O)=O)cc1 (stereo not given)	inactive	
COc1cccc2cc(C(=O)CC3(O)C(=O)N(Cc4ccccc4)c4ccccc43)c(=O)oc12 (stereo not given)	25.1 µM (active)	
CCOC(=O)Oc1c(OC)cc(C(=O)O[C@H]2C[C@H]3CN4CCc5c([nH]c6cc(OC)ccc56)[C@@H]4C[C@H]3[C@@H](C(=O)OC)[C@@H]2OC)cc1OC		18.1% [at 25.6 µM]
COCCn1c(=O)c(-c2ccc(Cl)cc2)nc2cnc(Nc3ccccc3)nc21	inactive	
CC(=O)N1CC2(CC2)CC1c1ccccc1 (stereo not given)	inactive	

SMILES	AC50	activity, negative = inhibition
CN1CCc2cc3c(cc2[C@@H]1[C@@H]1C(=O)Oc2c1ccc1c2OCO1)OCO3	0.02 µM (active)	
O=C(CCN1C(=O)c2ccccc2C1=O)Oc1ccc2ccccc2c1	inactive	
NC(=O)C1(N2CCCCC2)CCN(C(=O)c2ccc(-n3cnnn3)cc2)CC1	inactive	
Cc1ccc(/C=C/C(=O)NC(=S)Nc2ccccc2C(=O)NC2CCCCC2)cc1	14.1 µM (active)	
Cc1ccc(N2C(=O)CSC2c2cccnc2)cc1F (stereo not given)	20 µM (active)	
CCOC(=O)C1CCN(C(=O)C2CCN(c3nc4ccc(OC)cc4s3)CC2)CC1	11.2 µM (active)	
COc1ccc(/C=N/n2c(-c3cccs3)n[nH]c2=S)cc1	17.8 µM (active)	
Cc1ccc(S(=O)(=O)N[C@H]2COC(=O)C/C=C\[C@@H](C)[C@H](NS(=O)(=O)c3ccc(C)cc3)COC(=O)C/C=C\[C@H]2C)cc1		30.4% [at 11.4 µM]
O=c1c(-c2ccccc2)nc2cnc(N3CCOCC3)nc2n1-c1ccccc1	inactive	
CC(C)(C)c1nc(SCC(=O)Nc2ccc3c(c2)OCCO3)c2ccccc2n1	1.78 µM (active)	
COCC(C)n1c(C)cc(C(=O)CSc2nnc(Nc3ccccc3F)s2)c1C (stereo not given)	2 µM (active)	
N=C(N)SCCSC(=N)N		2.37% [at 11.4 µM]
CNc1ncncc1-c1ccc(C(=O)N(C)C)cc1	25.1 µM (active)	
COC(=O)C/C=C\[C@@H](C)[C@@H](/C=N\OC[C@@H](O)[C@H]1O[C@H]2OC(C)(C)O[C@H]2[C@@H]1O)OC		-19.4% [at 11.4 µM]
CCCNC(=O)OC[C@H]1O[C@@H](CCO/N=C2/[C@H]3O[C@@H]3[C@@H](O)[C@H]3[C@H]2CCn2c(=O)n(-c4ccccc4)c(=O)n23)C=C[C@@H]1Oc1ccc(OC)cc1		-3.58% [at 11.4 µM]
CCCC[C@@H]1C[C@H]1C(NC(=O)c1ccco1)c1ccc(Cl)cc1 (stereo not given in full)	0.316 µM (active)	
N#CCCn1c(=O)c(-c2cccs2)nc2cnc(Nc3ccccc3)nc21	inactive	
Cc1ccc(OCC(=O)Nc2ccccc2-c2ccccc2)cc1	3.55 µM (active)	
CC(=O)c1ccc(OC(=O)C2c3ccccc3Oc3ccccc32)cc1	25.1 µM (active)	
CC[C@H]1C(=O)OC[C@H]1Cc1cncn1C	inactive	
C=CCNc1sc(C(=O)c2ccccc2)c(N)c1C#N	6.31 µM (active)	
COc1ccc(NC(=O)N2CC3(CCN(C(=O)c4cccn4C)CC3)C2)cc1	inactive	

SMILES	AC50	activity, negative = inhibition
Cc1cc(C)c(S(C)(=O)=O)c(Oc2ccc(C(C)(C)C)cc2)n1	7.94 µM (active)	
O=C(/C=C\c1ccc(O)c(O)c1)O[C@@H](Cc1ccc(O)c(O)c1)C(=O)O	inactive	
CCNc1ncc2nc(-c3ccc(Cl)cc3)c(=O)n(C3CC3)c2n1	inactive	
O=c1c(-c2cccs2)nc2cncnc2n1-c1ccccc1	6.31 µM (active)	
CCn1c(=O)cc(OCC(=O)Nc2cccnc2)c2ccccc21	inactive	
CN(C)/C=N/c1ncc(C(=O)c2ccc3ccccc3c2)s1	14.1 µM (active)	
O=C(N/N=C/C1CCCCC1)c1ccccn1	inactive	
COc1cc2ccc(=O)oc2cc1O		-17.7% [at 25.6 µM]
O=C(Nc1ccccc1)N1CC2(CCN(C(=O)c3ccco3)CC2)C1	inactive	
O=Nc1c(O)n(Cc2ccc(Cl)c(Cl)c2)c2ccccc12	0.891 µM (active)	
O=C(NCCN1CCN(Cc2ccccc2)CC1)C1CC(=O)N(C2CCCC2)C1 (stereo not given)	inactive	
O=C(Nc1ccc2oc(=O)c(C(=O)O)cc2c1)Oc1ccccc1		18.7% [at 11.4 µM]
Cc1ccc(S(=O)(=O)O[C@@H]2[C@H]([C@@H]3COC(C)(C)O3)O[C@H]3OC(C)(C)O[C@@H]32)cc1		45.2% [at 11.4 µM]
O=C(Nc1nnc(SCc2ccc(Cl)cc2)s1)c1ccco1	4.47 µM (active)	
CC(=O)Nc1nc2ccccc2n1Cc1ccccc1	22.4 µM (active)	
COc1ccc(NCc2nnc(SCc3ccccc3)n2-c2ccc(OC)cc2)cc1	3.98 µM (active)	
CCCNC1CCS(=O)(=O)C1 (stereo not given)	inactive	
c1ccc(SCCc2ccncc2)cc1	447 nM (active) and 794 nM (active)	
CCOC(=O)CSc1cc(=O)n(C)c2cc(Cl)ccc12	4.47 µM (active)	
OC[C@@H]1O[C@@H](N2CCN([C@@H]3O[C@@H](CO)[C@@H](O)[C@H](O)[C@H]3O)CC2)[C@@H](O)[C@H](O)[C@H]1O		29.2% [at 11.4 µM]
CN(C)CCCN1c2ccccc2Sc2cnccc21		34.5% [at 11.4 µM]
